# The list is not random: actives were taken first. Their share in the collection is about 10%.
# FLuc inh-1: Firefly luciferase inhibition profiling of diverse chemical library using quantitative high-throughput screening; purified P. pyralis luciferase, luminescence, biochemical; actives 2.5% (n = 76,000); Potency, µM (series often up to 115 µM), most hits filed as inhibitors; Luciferin 4-monooxygenase (Photinus pyralis), P08659; note: nearly all actives have a fitted effect of over 65% in size
# Target sequence (P08659 whole entry, looked up): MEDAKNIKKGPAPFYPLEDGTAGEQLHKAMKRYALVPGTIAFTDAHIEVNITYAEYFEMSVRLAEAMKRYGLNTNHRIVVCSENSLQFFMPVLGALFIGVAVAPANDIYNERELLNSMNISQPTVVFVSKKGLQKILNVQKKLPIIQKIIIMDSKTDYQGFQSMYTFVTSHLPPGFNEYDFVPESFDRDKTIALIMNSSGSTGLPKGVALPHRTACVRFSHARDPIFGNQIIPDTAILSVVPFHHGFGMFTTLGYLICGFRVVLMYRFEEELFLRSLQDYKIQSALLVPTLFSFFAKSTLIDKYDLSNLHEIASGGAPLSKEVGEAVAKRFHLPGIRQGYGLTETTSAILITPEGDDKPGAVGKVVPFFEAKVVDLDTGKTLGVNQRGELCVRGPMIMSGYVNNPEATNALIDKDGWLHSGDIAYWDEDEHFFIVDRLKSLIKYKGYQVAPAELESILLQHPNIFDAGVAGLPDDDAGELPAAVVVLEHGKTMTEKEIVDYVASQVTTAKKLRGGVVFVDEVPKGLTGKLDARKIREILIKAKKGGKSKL
#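 Luminescence read by CCD imager after adding enzyme (10nM final) to wells holding compound, titrated in qHTS. Substrates 10uM each D-luciferin and ATP; buffer 50mM Tris acetate pH 7.5, 10mM Mg acetate, Tween-20, BSA.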
# HEK293 tox: Cytotoxic Profiling in HEK 293 Cell Line of Diverse Libraries Using Quantitative High-Throughput Screening. HEK 293 viability, ATP luminescence (CellTiter-Glo), 48-72 h. Potency, µM (titrated, usually from 115 µM), most hits filed as inhibitors. actives 6.6% (n = 94,000). AID 1345083, 2018; note: nearly all actives have a fitted effect of over 60% in size
#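 Luminescence from cellular ATP, measured with CellTiter-Glo, indicates HEK 293 viability. Cells plated at 250 cells/well are treated with compound for 48 or 72 hr at 37 degree Celsius before reagent addition.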
# GPT2 inhibitor: Primary qHTS assay for inhibitors of Glutamate pyruvate transaminase 2 (GPT2) | Alanine aminotransferase 2 (Homo sapiens), Q8TD30 | Recombinant GPT2, coupled pyruvate oxidase/HRP Amplex Red fluorescence | Potency, µM (top dose mostly 57.7 µM), actives largely listed as inhibitors | actives 0.25% (n = 100,000) | AID 1671188, 2021; note: nearly all actives have a fitted effect of over 60% in size
#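 Recombinant GPT2 (10ng/uL) with 250uM a-KG and 2mM L-alanine, 30 min at room temperature, in HEPES pH 7.5 buffer. Pyruvate detected by pyruvate oxidase/HRP/Amplex Red fluorescence after 30 min in the dark; AOA (50uM) as positive control.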
# 3T3 cytotox: Cytotoxic Profiling in NIH 3T3 Cell Line of Diverse Libraries Using Quantitative High-Throughput Screening; actives 4.3% (n = 94,000); NIH 3T3 viability, CellTiter-Glo ATP luminescence, 48-72 h; AID 1345082, 2018; Potency, µM (highest dose often 96.7 µM), actives largely listed as inhibitors; note: nearly all actives have a fitted effect of over 55% in size
#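 ATP-dependent luminescence (CellTiter-Glo) served as the viability signal for NIH 3T3 cells treated with compound for 48 or 72 hr at 37 °C.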
# hNpr1 antagonist: Natriuretic polypeptide receptor (hNpr1) antagonism - Primary qHTS; Atrial natriuretic peptide receptor 1 (Homo sapiens), P16066; HEK293 hNpr1 GloSensor cGMP, ANP-stimulated luminescence; Potency, µM (doses to about 46.3 µM), actives largely listed as inhibitors; actives 1.6% (n = 76,000); calls by dose curve; note: nearly all actives have a fitted effect of over 60% in size
#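 Compound pre-incubated 30 min at room temperature on GloSensor-loaded HEK293 cells stably carrying hNpr1 and the pGS-40F cGMP biosensor. Stimulation uses hNppA at 0.1 nM final; luminescence is taken at baseline and 20 min post-agonist.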
# FLuc SDR -ATP: Firefly luciferase (FLuc-C-HiBiT) SDR gain of signal screen - without ATP; Purified FLuc-C-HiBiT, Nano-Glo HiBiT luminescence, no ATP; actives 7.8% (n = 1,300); shares compounds with FLuc inh-1; Potency, µM (series often up to 32.7 µM), most hits filed as activators; AID 1963318, 2024; note: nearly all actives have a fitted effect of over 55% in size
# FLuc SDR ATP: Firefly luciferase (FLuc-C-HiBiT) SDR gain of signal screen - plus ATP; actives 8.7% (n = 1,300); AID 1963319, 2024; purified FLuc-C-HiBiT + ATP, HiBiT complementation luminescence; Potency, µM (series often up to 32.7 µM), actives largely listed as activators; shares compounds with FLuc inh-1;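 note: signal reports ligand binding via conformational change of the enzyme rather than luciferase catalysis; nearly all actives have a fitted effect of over 55% in size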
# FLuc inh-2: Firefly luciferase (FLuc-C-HiBiT) enzymatic inhibition screen - Functional assay. shares compounds with FLuc inh-1. purified FLuc-C-HiBiT enzyme, luciferin luminescence. Potency, µM (titrated, usually from 32.7 µM), usual class: inhibitors. actives 42% (n = 1,300); note: nearly all actives have a fitted effect of over 70% in size
# Numbers stand for hits; – = inactive; ? = inconclusive; · = no result given. Unless noted, calls come from the whole dose curve; as a rule, active = well fitted curve in the direction sought with a large enough effect; inconclusive = small, poorly fitted or top-dose-only effect, or another doubt; inactive = no such curve, though single readings can be large; an effect the other way counts as inactive or inconclusive.
SMILES,FLuc inh-1,HEK293 tox,GPT2 inhibitor,3T3 cytotox,hNpr1 antagonist,FLuc SDR -ATP,FLuc SDR ATP,FLuc inh-2
O=C(c1cccc(O)c1)N1CCc2c(n(Cc3cccnc3)n(-c3ccccc3)c2=O)C1,–,–,–,?,–,·,·,·
Cc1ccc(OCC(=O)c2ccc3c(c2)N(CC(=O)NCCc2ccccc2)C(=O)CO3)cc1,–,–,–,–,–,·,·,·
CN(C)C[C@H]1O[C@@H](CO)[C@@H](O)[C@H]1N(C)CCc1ccccn1,–,–,–,–,–,·,·,·
Cc1ccc2nc(-c3ccc(N=Nc4cc(S(=O)(=O)O)c5ccccc5c4O)cc3)sc2c1S(=O)(=O)O,·,·,·,·,·,–,–,12.4µM
CCC[C@@H](C=O)NC(=O)[C@H](CC(C)C)NC(=O)[C@H](CC(C)C)NC(=O)OCc1ccccc1,·,·,–,·,·,·,·,·
Cc1ccc(F)cc1-c1ccc(COc2ccc3c(cnn3CCC(=O)O)c2)cc1,22.4µM,?,–,?,–,–,–,?
Cc1nn(-c2ccc(F)cc2)c(Oc2ccc(F)cc2F)c1CCC(=O)NC(C)C,–,?,–,?,–,·,·,·
CCCn1ncc(-c2nc(-c3ccncc3)no2)c1C,2.51µM,35.5µM,–,?,?,?,?,8.81µM
Cc1nc(C(F)(F)F)nc(N2CCN(C3CCCC3)C(CCO)C2)c1C (centres undefined),–,–,–,–,–,·,·,·
O=C(CSc1nccn1Cc1ccco1)Nc1ccc(OC(F)(F)F)cc1,·,·,·,·,·,–,–,?
COCCN1Cc2nc(Nc3ccccc3F)ccc2OCC1=O,–,?,–,–,–,·,·,·
CC(C)(C)CN1CCNc2cc(Nc3ccccc3)ncc2C1,2.2µM,?,?,50µM,?,?,–,7.2µM
O=C(c1ccc(F)c(F)c1Nc1ccc(I)cc1F)N1CC(O)(C2CCCCN2)C1 (centres undefined),·,·,–,·,·,·,·,·
CN1CCN(c2ccc(-c3cccc(N)c3)nn2)CC1,11µM,–,–,–,?,–,?,6.2µM
COc1cc(O)cc(/C=C/c2cccc(O)c2)c1,·,·,–,·,·,·,·,·
O=C(Nc1cccc(F)c1)Nc1cccc(-c2ccc(N3CCCCC3)nn2)c1,0.4µM,?,–,32µM,7.9µM,9.9µM,?,0.99µM
CS(=O)(=O)N1CCN(C(=O)Nc2ccccc2)C[C@H]1C(=O)N[C@@H](CC1CCCCC1)C(N)=O,–,–,–,–,–,·,·,·
O=C(c1ccoc1)N1CCCN(c2cc(-c3ccc(Cl)cc3)[nH]n2)CC1,–,?,–,?,–,·,·,·
CC(C)n1cnnc1CC1CCN(C(=O)Nc2ccc3c(c2)OCCO3)CC1,7.9µM,–,–,–,–,–,?,9.9µM
c1ccc(Nc2ncc(-c3cccnc3)c3c2OCC3)cc1,·,·,–,·,·,–,?,?
CCCc1noc(-c2nc(-c3ccccc3F)no2)n1,5.62µM,–,–,–,?,–,–,?
COc1ccc(-c2cc(C[C@H]3CNCC[C@H]3CC(=O)NCc3cccnc3)no2)cc1,–,–,–,–,–,·,·,·

# Screening data as filed in PubChem.
